# From PubChem BioAssay AID1347421 (Sanford-Burnham Center for Chemical Genomics, 2020)
# In all, about 1,500 compounds were measured (“activity”: median about 2, lowest 2% from about -18 on). Shown is part of a subset that was picked to be rich in the lowest values. Calls of active or inactive are those of the source.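 How the source made its calls: active means inhibition of at least 40% at 10 µM; inconclusive means no clear call, values can overlap the other calls; inactive means the rest.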
# Biological target: Sulfhydryl oxidase 1 (Homo sapiens) (UniProt O00391)
# Assay: human QSOX1 sulfhydryl oxidase inhibition – biochemical, ROS-Glo luminescence, single concentration, confirmation (AID 1347421);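 further: 0% = DMSO wells with enzyme and 100% = wells lacking QSOX1 enzyme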
# Settings: recombinant hQSOX1, RNase A substrate, ROS-Glo H2O2 luminescence; at 10 µM
# Sequence of Sulfhydryl oxidase 1 (Homo sapiens) (O00391 whole entry, looked up): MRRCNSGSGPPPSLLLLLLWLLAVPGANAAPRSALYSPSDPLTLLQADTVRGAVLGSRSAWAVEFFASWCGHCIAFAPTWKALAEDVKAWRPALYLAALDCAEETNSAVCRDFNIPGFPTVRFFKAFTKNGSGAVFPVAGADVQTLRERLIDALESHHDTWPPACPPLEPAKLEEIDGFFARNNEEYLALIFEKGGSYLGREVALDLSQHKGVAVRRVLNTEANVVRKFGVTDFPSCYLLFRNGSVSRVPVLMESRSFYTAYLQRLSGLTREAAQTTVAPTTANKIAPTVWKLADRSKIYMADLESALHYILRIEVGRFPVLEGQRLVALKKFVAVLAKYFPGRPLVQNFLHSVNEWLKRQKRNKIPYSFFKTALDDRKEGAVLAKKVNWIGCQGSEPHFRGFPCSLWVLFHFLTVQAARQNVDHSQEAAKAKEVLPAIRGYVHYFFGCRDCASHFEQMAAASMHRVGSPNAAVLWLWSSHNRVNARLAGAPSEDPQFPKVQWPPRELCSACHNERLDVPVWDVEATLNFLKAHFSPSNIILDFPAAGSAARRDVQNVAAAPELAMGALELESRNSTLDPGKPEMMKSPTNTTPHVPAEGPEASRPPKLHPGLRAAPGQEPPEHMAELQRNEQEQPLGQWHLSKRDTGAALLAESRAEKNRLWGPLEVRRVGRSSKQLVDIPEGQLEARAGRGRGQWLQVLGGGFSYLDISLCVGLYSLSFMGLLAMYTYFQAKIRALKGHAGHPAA
row,Compound,activity
1,O=C(CC1C(=O)NCCN1Cc1ccccn1)NC1C2CC3CC(C2)CC1C3 (stereo not given),-4.8% (inactive)
2,OC(COc1ccccc1CNCCc1ccccn1)CN1CCSCC1 (stereo not given),5.9%
3,COc1ccc(F)cc1S(=O)(=O)NC(C)C,-2% (inactive)
4,COc1ccc(C(C)(C)NC(=O)C2CCC(=O)N(Cc3ccccc3F)C2)cc1OC (stereo not given),-0.6% (inactive)
5,Cc1ccc(S(=O)(=O)N2CCN(c3ccccc3)CC2)cc1C(N)=O,1.7%
6,COc1ccc(CNCCc2scnc2C)cc1OCC(O)CN(C)C(C)C (stereo not given),7.8%
7,Cc1nc2sccn2c1C(=O)N1CCCC(N(C)Cc2ccccc2)C1 (stereo not given),-0.3% (inactive)
8,O=C(CCC1CCCN(Cc2ccccn2)C1)N1CCN(Cc2ccccc2)CC1 (stereo not given),-0.9% (inactive)
9,OC(COc1ccccc1CNCCc1cnccn1)CN1CCSCC1 (stereo not given),7.9%
10,CCC1=[C+]c2c(NCc3cccnc3)nc(C)nc2S1,-5.8% (inactive)
11,c1ccc(-c2noc(CN3CCN(Cc4ccc5c(c4)OCO5)CC3)n2)cc1,7.5%
12,O=C(Nc1cccc(-n2cccn2)c1)C1CCCN1Cc1cnc[nH]1 (stereo not given),-25.6% (inactive)
13,CC(C)(C)NC(=O)CN1C(=O)CCC1=O,-0.4% (inactive)
14,CCn1c(CN2CCCC2)nc2ccccc21,-5.8% (inactive)
15,O=C(NCC(O)CO)c1ccc(OC2CCN(CCc3ccccc3)CC2)cc1 (stereo not given),-0.6% (inactive)
16,CN(C)C(=O)Nc1ccc2c(c1)CCC2,-6.3% (inactive)
17,CCN(CC)C(=O)N(CC)Cc1ccccc1,-0.2% (inactive)
18,COc1ccc(N2CCN(C3CCCN(Cc4nc5ccccc5nc4C)C3)CC2)cc1 (stereo not given),7.9%
19,Cc1ccc(S(=O)(=O)N2CCC(C(=O)N3CCN(c4ccccn4)CC3)CC2)cc1,-18.7% (inactive)
20,Cc1ccc(S(=O)(=O)CC(=O)N2CCN(c3ccccc3)CC2)cc1,-17% (inactive)
21,CC(C)Oc1cccc(NC(=O)c2ccccc2Cl)c1,-28.9% (inactive)
22,O=C(Nc1ccccc1)N1CCN(c2nsc3ccccc23)CC1,-22.1% (inactive)
23,c1ccc(Cc2nn3c(-c4ccco4)nnc3s2)cc1,-5.1% (inactive)
24,Cc1nc(SCC(=O)N2CCN(c3ccccc3)CC2)nc2c1CCCC2,-19.5% (inactive)
25,Cc1nc(C)c(CN2C[C@H]3OC(=O)N(CCCc4ccc(F)cc4)[C@H]3C2)nc1C,8.2%
26,CC(C)Oc1cccc(C(=O)Nc2ccc3[nH]c(=O)[nH]c3c2)c1,5.2%
27,O=C(CCN1CCCO1)N1CCCC(N2CCN(c3cccc(C(F)(F)F)c3)CC2)C1 (stereo not given),-0.1% (inactive)

row,Compound,activity
1,CCN1CCN(CC(O)COc2cccc(CNCCCSC)c2)CC1 (stereo not given),9.1%
2,O=C1CCC(C(=O)N2CCC3(C=Cc4ccccc43)CC2)CN1CCc1ccccn1 (stereo not given),3.8%
3,COC(=O)C1CCCCN1C(=O)c1ccc2oc(C(C)C)nc2c1 (stereo not given),4.4%
4,O=C(Nc1ccccc1N1CCN(C(=O)c2ccc(Cl)cc2)CC1)c1ccco1,0.8%
5,Cc1cc(C)c(C(=O)N2CCCC(CCC(=O)N(C)CCc3ccccn3)C2)c(=O)[nH]1 (stereo not given),7.3%
6,CC1CCN(Cc2nnnn2CCCC(=O)N(C)CCC(O)c2ccccc2)CC1 (stereo not given),7.2%
7,CCn1c(SCC(=O)N2CCCCCC2)nc2ccccc21,-11.6% (inactive)
8,COc1ccc(CNCCn2cccn2)c(OCC(O)CN2CCCC2)c1 (stereo not given),1.2%
9,CN(CCc1ccccn1)c1ncccc1CNC1CSCCSC1,-4% (inactive)
10,O=C(NC(=O)N1CCCCCC1)c1ccc(Cl)cc1,-10.3% (inactive)
11,CC(C)OCCNC(=O)c1cc(COc2cccc3cccnc23)on1,2.2%
12,CC(C)C(=O)N1CCN(c2ccc(NC(=O)c3ccccn3)cc2)CC1,7.7%
13,CCC1=[C+]c2c(nc(C)nc2N2CCOCC2)S1,-20.3% (inactive)
14,CC(=O)c1cccc(OCc2cc(C(=O)N(CC3CC3)CC3CCCO3)no2)c1 (stereo not given),0.5%
15,COc1ccc(C(=O)C2CCCN(Cc3ccc4cc(F)ccc4n3)C2)cc1OC (stereo not given),1.1%
16,CC(C)CCCC1CN(C2CCN(Cc3ccccn3)CC2)CCO1 (stereo not given),5.9%
17,O=C(Nc1cccc(-n2cnnn2)c1)C1CCCN1CCCC(F)(F)F (stereo not given),-2.9% (inactive)
18,O=C(Nc1ccc2c(c1)OCCO2)c1ccc(=O)[nH]n1,-1.3% (inactive)
19,Cc1nonc1CC(=O)N1CCC(CCC(=O)N2CCN(c3ccccc3)CC2)CC1,11.2%
20,COCCn1c(CN(C)Cc2cccnc2)cnc1S(=O)(=O)CC(C)(C)C,7.7%
21,NC(=O)C1CCCN(Cc2cn(-c3ccccc3)nc2-c2ccc3c(c2)OCO3)C1 (stereo not given),-1.5% (inactive)
22,CSc1ncc(Cl)c(C(=O)Nc2ccc(Br)cc2)n1,-12.9% (inactive)
23,COc1cccc(CC2CN(C3CCSCC3)CCO2)c1 (stereo not given),10.9%
24,Cc1cccc(S(=O)(=O)NCC2CCN(c3cnn(C)c(=O)c3)C2)c1 (stereo not given),5.8%
25,COc1cccc(CN2CCNC(=O)C2CC(=O)NC2CCCCCCC2)c1 (stereo not given),2.4%
26,COc1cccc(C(=O)C2CCCN(Cc3ccc4cccc(F)c4n3)C2)c1 (stereo not given),-23.5% (inactive)
27,CCCn1cc(CN2CCOC(CCc3ccccc3)C2)c(C)n1 (stereo not given),-1.5% (inactive)

row,Compound,activity
1,CS(=O)(=O)c1cccc(S(=O)(=O)NC2CCCC2)c1,7%
2,c1ccc(CNc2ccc(NCc3ccccc3)nn2)cc1,-8.7% (inactive)
3,O=C1N(CC2CCCCC2)CCCC1(O)CN1CCCOCC1 (stereo not given),4.1%
4,O=C(NCc1ccccc1)N1CCN(CCO)CC1,2.5%
5,CN(Cc1cccs1)C(=O)c1ccc(OC2CCN(S(C)(=O)=O)CC2)c(Cl)c1,12.2%
6,O=C1CN(c2nc3nonc3nc2NC2CCCC2)CCN1C1CCCC1,-1.2% (inactive)
7,Cc1ccc(NC(=O)c2cc(C)c(C)o2)cc1C,-0.4% (inactive)
8,Cn1nc(C(=O)N2CCc3ccccc32)c2ccccc2c1=O,-5.3% (inactive)
9,CN1CCN(C(=O)CCC2CCCN(C(=O)Cc3ccc4c(c3)OCO4)C2)CC1 (stereo not given),0.8%
10,Cc1cnc(C)c(N2C[C@H]3OC(=O)N(C4CCCC4)[C@H]3C2)n1,7.1%
11,O=C(O)c1cn(CCOc2ccccc2)c2ccccc12,-13.2% (inactive)
12,O=C(NCCCn1nnc2ccccc21)C1CCC(=O)N(CCN2CCOCC2)C1 (stereo not given),-0.4% (inactive)
13,Cc1occc1-c1nnc2sc(CCc3ccccc3)nn12,-18.1% (inactive)
14,C=CCn1nnnc1NCc1ccc(F)cc1,7.4%
15,CC(=O)n1nc(NCc2ccccc2)nc1NCc1ccccc1,-22% (inactive)
16,CC(=O)Nc1ccc(S(=O)(=O)N2CCN(C(=O)N3CCCCCC3)CC2)cc1,-1.3% (inactive)
17,O=C(NCCc1ccc(Cl)cc1)c1cccc(-n2cnnc2)c1,-1% (inactive)
18,CCN(CC1CCCO1)C(=O)C1CCN(C2CCN(Cc3ccccc3C)CC2)CC1 (stereo not given),9.1%
19,CCOC(=O)C1CCN(C(=O)CCc2ccc(OC)cc2)CC1,-2% (inactive)
20,COc1ccc(NC(=O)NC2CC(=O)N(CC(C)(C)C)C2)c(OC)c1 (stereo not given),-1.6% (inactive)
21,Cc1ccc(S(=O)(=O)NC2CCCCC2)cc1C(N)=O,-20.3% (inactive)
22,Cc1oc(-c2cccs2)nc1CN(C)C(C)c1cccs1 (stereo not given),2.7%
23,CSCc1ccc(C(=O)N2CCC3(CCCN(CC(C)(C)C)C3)C2)o1 (stereo not given),-0.7% (inactive)
24,COc1ccc(C(N)=O)cc1S(=O)(=O)NC(C)C,-19.1% (inactive)
25,CCN(CC)C(=O)C1CCCN(Cc2nc(-c3ccc(Cl)cc3)oc2C)C1 (stereo not given),4.3%
26,CN(CCOc1ccccc1)Cc1nc(-c2ccccn2)no1,3.2%
27,Cc1nc(CC(=O)N2CCCC(CCC(=O)N3CCN(c4ccccn4)CC3)C2)cs1 (stereo not given),-2.5% (inactive)

row,Compound,activity
1,CCn1c(C2CCCO2)nc2ccccc21 (stereo not given),-18.1% (inactive)
2,O=C(NCCCOc1cccnc1)C1CCC(=O)N(CCCc2ccccc2)C1 (stereo not given),12.4%
3,COc1cccc(CN2CCCC3(CCN(Cc4ccccn4)C3)C2)c1OC (stereo not given),7.4%
4,O=C1COc2ccc(S(=O)(=O)N3CCc4ccccc43)cc2N1,2.6%
5,CC(C)CCCC1CN(C(=O)c2ccc(N3CCN(C)CC3)cc2)CCO1 (stereo not given),6.6%
6,CC(C)Oc1cccc(NC(=O)Nc2ccccc2)c1,6.3%
7,COc1cccc(CN2CCCC(NCc3ccc4nonc4c3)C2)c1 (stereo not given),-3.2% (inactive)
8,CC(NC(=O)CSc1nc(O)cc(=O)[nH]1)c1ccccc1 (stereo not given),-17.8% (inactive)
9,CN(Cc1n[nH]c2c1CCCCC2)CC1(c2cccc(F)c2)CCOC1 (stereo not given),4%
10,CCOC(=O)N1CCC(N2CCOC(CC3CCCCC3)C2)CC1 (stereo not given),6.1%
11,O=C(Cn1ccnc1)N(CC1CCN(C2Cc3ccccc3C2)CC1)CC1CCCO1 (stereo not given),7.8%
12,COCCN1CCC(CN(Cc2ccncc2)Cc2csc(C(C)=O)c2)CC1,-7.9% (inactive)
13,C=CCCC(=O)N1CCC2(CCCN(Cc3ccc(F)c(F)c3)C2=O)C1 (stereo not given),-1.3% (inactive)
14,O=C1N(CC2CC2)CCCC12CCN(Cc1cccc(-n3cccn3)c1)C2 (stereo not given),-0.7% (inactive)
15,COc1ccc(F)c(CN2CCCC3(CCN(S(=O)(=O)N(C)C)C3)C2=O)c1 (stereo not given),0.3%
16,CSc1ncc(CN2CCCC(C(=O)c3cccc(OC(C)C)c3)C2)cn1 (stereo not given),8.6%
17,C=CCn1cc(CNC2CC(=O)N(Cc3cccc(F)c3)C2)c(C)n1 (stereo not given),-1.3% (inactive)
18,CC(=O)Oc1ccc(/C=C/c2ccc3ccccc3n2)cc1Cl,55.2% (active)
19,O=C(C1CCCO1)N1CCc2[nH]nc(-c3ccc(C(F)(F)F)cc3)c2C1 (stereo not given),-2.9% (inactive)
20,CCOc1ccc(Cl)cc1S(=O)(=O)NC(C)C,3.5%
21,COc1cc(CNCc2ccc(F)cc2)ccc1OCC(O)CN1CCOCC1 (stereo not given),2.4%
22,O=C(Cc1ccccc1F)Nc1ccc2c(c1)CN(Cc1ccoc1)CC2,-1.9% (inactive)
23,Cc1cc(Oc2ccccc2)nc(Oc2ccc(=O)n(-c3ccccc3)n2)n1,-9.1% (inactive)
24,c1ccc(CCCc2nn3c(-c4cccnc4)nnc3s2)cc1,3%
